Molecules are shown by their SMILES. This is part of a sample that, as a whole, favours compounds with a hit. Of some 83,000 tested, about 20% had one in any assay.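 In brief: 96-well plates, 48 h treatment, single concentration, percent growth endpoint.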 Activity calls are given as the source filed them. How the source made its calls: active means growth percent below 10; inactive means the rest.

The subject of the assay is HL-60(TB) leukemia. The experiment in a line: NCI-60 one-dose screen, 48 h (100 = growth as untreated, 0 = no growth, -100 = all killed). Conditions: 10 µM unless noted.
For the compound `C=CC(C)C(C)(C)O` (stereo not given), the growth was 97.7% (inactive).

For `O=C(NNC(=S)Nc1ccccc1)c1ccccn1`, the growth is -6.25% (active).

For `CC(C)(C)OC(=O)N1CCN(CCn2cc(C(F)(F)F)c3c(Cl)ncnc32)CC1`, the growth was 16.4% (inactive).

Turning to `Cc1ccc(-c2nc(N3CCNCC3)c3oc(-c4ccc(C)cc4)nc3n2)cc1`, the growth was -69.3% (active).

Regarding `CN1C2CCC1/C(=C\c1ccc(Cl)cc1)C(=O)/C2=C/c1ccc(Cl)cc1`, the growth was 20.3% (inactive).

Turning to `CCC(=O)Oc1ccc(/C(=C(\C)c2ccccc2)c2ccc(OCCN3CCCCC3)cc2)cc1`, the growth was 68.2% (inactive).

As to `C#CC(OC(=O)N(C)C)(c1ccccc1)c1ccc(F)cc1` (stereo not given), the growth was 127% (inactive).

Turning to `CC1=C(C(=O)OCC2CCN(C(=O)OC(C)(C)C)CC2)[C@H](c2cccc(C#N)c2)C2=C(CC(C)(C)CC2=O)N1`, the growth is 27.5% (inactive).

With `COc1cccc(/C=C/C(=O)/C=C(/C=C/c2cccc(OC)c2OC)OB(F)F)c1OC`, the growth was 26.1% (inactive).

Turning to `COc1ccc(-c2nc(SC(C)C)nc(NNC(N)=S)c2C#N)cc1`, the growth was 14.3% (inactive).

On to `O=C(c1ccc(N2CCOCC2)cc1[N+](=O)[O-])N1CCOCC1`, for which the growth was 133% (inactive).

Regarding `O=C(/C=C/C12c3ccccc3C(c3ccccc31)C1C(=O)NC(=O)C12)c1ccc(I)cc1` (stereo not given), the growth was 6.86% (active).

Regarding `Cn1c(=O)c2c(c3ccccc31)OC(N)=C(C#N)C21C(=O)c2ccccc2C1=O`, the growth is 98.1% (inactive).

On to `NCCn1cc(-c2nc(-c3c[nH]c4ncccc34)cs2)c2ccccc21`, for which the growth is 78.2% (inactive).

For `COc1ccc(NC(=O)/C=C(C)/C=C/C=C(C)/C=C/C2=C(C)CCCC2(C)C)cc1`, the growth was 5.62% (active).

For `COc1ccc(C(c2cc(OC)c(OC)c(OC)c2)N2CCCC2)cc1` (stereo not given), the growth is 35.5% (inactive).

Consider `CC(C)NS(=O)(=O)/N=C1\NC(=O)NC1=C(Cl)Cl`, for which the growth is 55.6% (inactive).

Turning to `CCCCCCNCc1cc(C(C)(C)C)cc(CNCCCCCC)c1O`, the growth was -45.1% (active).

On to `ClC1=NC(Cl)C(Cl)=N/C1=N\c1ncn[nH]1` (stereo not given), for which the growth was -64.6% (active).

Turning to `COc1cccc2c1O/C(=C\c1ccc([N+](=O)[O-])s1)C2=O`, the growth was 39% (inactive).

For the compound `COc1cc2nc(Cl)nc(Nc3cccc(C(=O)/C=C/c4ccc(F)cc4)c3)c2cc1OC`, the growth was 62.1% (inactive).

`Nn1c(=O)c(=O)[nH]c2c(cnn2-c2ccccc2)c1=O`: the growth is 98.6% (inactive).

Regarding `O=Cc1nc2ccccc2[nH]1`, the growth is 98% (inactive).

Take `COc1cc2c(cc1NC(=O)C(Cl)Cl)-c1ccc(NC(=O)C(Cl)Cl)cc1C2`: the growth was -14.5% (active).

With `C=C1c2c(C)nn(-c3ccc(C#CCOC4OC(CO)C(O)C(O)C4O)cc3)c2N(C)C23C[C@H]1C1(C)c4c(C)nn(-c5ccc(C#CCOC6OC(CO)C(O)C(O)C6O)cc5)c4N(C)C(C)(C[C@H]12)C3` (stereo not given in full), the growth was -22.8% (active).
